Pf Dd2 inh = inhibitors of Plasmodium falciparum Dd2 growth. P. falciparum Dd2 growth, SYBR Green, 72 h. Potency, µM (series often up to 28.9 µM), most hits filed as inhibitors. hit rate 4.3% among 120,000. AID 1347417; active = well fitted inhibition curve with a large enough effect; also: nearly all actives have a fitted effect of over 65% in size
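Infected erythrocytes (Dd2, 0.3% parasitemia, 2.5% hematocrit final) are added to compound in RPMI-1640/Albumax II medium, grown 72 h at 37C in low oxygen, then lysed with saponin/Triton-X containing SYBR Green and read by fluorescence.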
Numbers stand for hits; 0 = inactive; [ ] = remark or other dose. Shown is part of a subset that was picked to be rich in hits.

SMILES | Pf Dd2 inh
COCCNC(=O)CN1CN(c2ccccc2)C2(CCN(C(=O)NC3CCCCC3)CC2)C1=O | 0
COc1ccc(C(=O)N2CCCC(Cc3ncc(C)n3Cc3ccc(F)cc3)C2)cn1 (stereo not given) | 0
CCc1ccc(NS(=O)(=O)c2ccc3[nH]c4c(c3c2)CCCCCC4)cc1 | 0
COC1C(=O)N(c2cccc(F)c2)C12CCN(C(=O)C(C)C)CC2 (stereo not given) | 0
CCOc1ccc(NC(=O)C(NS(=O)(=O)c2cccc3nsnc23)c2ccccc2)cc1 (stereo not given) | 0
CCCCCNC(=O)CC(c1cccc(OC)c1OC)c1c[nH]c2c(CC)cccc12 (stereo not given) | 0
O=C(c1ccccc1)N1CCC2(COc3ccncc3[S+](=O)([O-])N2)C1 (stereo not given) | 0
COc1ccc(C(=O)N2C[C@@H](Oc3ccccc3)C[C@@H]2C(=O)N2CCOCC2)cc1 | 0
CCOc1ccc(NC(=O)c2oc3ccccc3c2NC(=O)COc2cccc(OC)c2)cc1 | 0
COc1ccc(C)cc1NC(=O)N1CCC(CN2CCC(C)CC2)CC1 | 0
C[C@@H](NC(=O)c1ccccn1)c1onc(-c2ccc(F)cc2)c1C(=O)O | 0
Cc1cccc2nc(-c3ccc(N(C)C)cc3)c(Nc3ccc4c(c3)OCO4)n12 | 7.94µM
COc1ccccc1C(=O)N1CCCCCC1c1nc(C)no1 (stereo not given) | 0
COC(=O)c1c(-c2ccc(Cl)cc2)noc1N1CCN(c2ccccc2F)CC1 | 0
Cc1ccc(-c2cccc(CN3CCN(c4ccc(Cl)nn4)C(=O)C3)c2)c(C)c1 | 0
COc1ccccc1C(=O)NC1CCN(c2cc(-c3cccs3)[nH]n2)C1 (stereo not given) | 0
CN(Cc1ccc2ncccc2c1)C(=O)c1ccc(C2CCNC2)cc1 (stereo not given) | 0
Cc1cc(CNC(=O)c2ccc(S(N)(=O)=O)cc2)c2[nH]c(C)c(C)c2c1 | 0
Cc1ccc(NC(=O)c2cc(S(=O)(=O)NCCc3ccc(Cl)cc3)ccc2F)cc1 | 0
CCOc1ccc(NC(=O)c2c(NC(=O)c3ccco3)sc3c2CCC(C(C)(C)C)C3)cc1 (stereo not given) | 10µM
CC(C)N1CCN(C(=O)c2cc3c(n2C)CCN(Cc2ccc(F)cc2)C3)CC1 | 0
O=C(O)COc1ccc(-c2nccc3c2C(=O)N(Cc2cccc(C(F)(F)F)c2)CC(CNC(=O)c2cccc(Cl)c2)O3)cc1 (stereo not given) | 10µM
Cc1ccc(C)c(N2CCN(C(=O)c3ccc4c(=O)n(CCc5ccccc5)c(=O)[nH]c4c3)CC2)c1 | 0
COc1cc(Cl)cc(CN2CCC3(CCOCC3)CC2)c1OC | 0
CC(=O)N1CCN(C(=O)c2cn(CCN)nn2)[C@H]2CS(=O)(=O)C[C@H]21 | 0
SMILES | Pf Dd2 inh
COc1ccc(OC)c(NC(=O)Cn2cccc2-c2nc(-c3ccc(OC)c(F)c3)no2)c1 | 0
O=C1CN(C(=O)COc2ccc(Cl)cc2)C(c2ccc(F)cc2)c2cc(Cl)ccc2N1 (stereo not given) | 10µM
COCc1nc(C2CC(NC(=O)CN3C(=O)CN(C)C3=O)C2)cc(=O)[nH]1 (stereo not given) | 0
O=C1c2c(nc(CNCc3cccc(Cl)c3)n2Cc2ccccc2)NCCN1Cc1ccccc1F | 0
Cc1c(C(=O)N2CCC(c3nc4ccccc4s3)CC2)oc2cc(Br)ccc12 | 0
CCc1noc([C@@H]2CC(F)(F)CN2C(=O)c2nccn2C)n1 | 0
O=C1NC(=NC2CCCC2)C2(CCCN(Cc3ccccc3)C2)N1c1cc(F)cc(F)c1 (stereo not given) | 0
O=C(C[C@H]1NC(=O)c2ccccc2NC1=O)Nc1ccccc1Cl | 0
CCOc1ccc(CC(=O)NC2CCN(c3cc(-c4cccs4)[nH]n3)C2)cc1OCC (stereo not given) | 0
COc1ccc(C(=O)N2CCCC(O)(CN3CCCC3)C2)c(OC)c1 (stereo not given) | 0
CC(C)CCC(=O)N1CC(C(=O)N(C)C)C2(CCOCC2)C1 (stereo not given) | 0
COCCC(=O)NCCC1CCN(C(=O)Nc2cc(F)ccc2F)CC1 | 0
CCOc1ccc(-c2nnc(SCC(=O)Nc3ccc(C)cc3Cl)o2)cc1 | 0
CC(C)(C)CC(=O)Nc1nc2c(s1)C[C@@H]1[C@](C)(CO)[C@H](O)CC[C@@]1(C)[C@@H]2CC(=O)O | 0
CC(C)(C)c1ccc(-c2cc(C[C@H]3CNCC[C@H]3CC(=O)N3CCC(n4c(=O)[nH]c5ccccc54)CC3)no2)cc1 | 6.3µM
COc1cc(=O)n2c(c1C(=O)Nc1cccc(C)c1C)CCCC2 | 0
Cc1ocnc1C(=O)N1CCC2(CCC(=O)N(CC(C)O)C2)CC1 (stereo not given) | 0
CCc1ccc(NC(=O)COc2ccc(-c3nnc4n3CCCC4)cc2)cc1 | 3.98µM
O=C(c1ccc(C(F)(F)F)cc1)N1CCn2c(nnc2-c2ccccc2)C1 | 0
Oc1ccccc1-c1cc(-c2cccnc2)c2cncn2c1 | 0.35µM
COc1ccc(-c2cnc(NC(=O)Cc3ccccc3)c3c2CCO3)cn1 | 0
COCCCN1CCC(Cn2cnc3cn(C)nc3c2=O)C1 (stereo not given) | 0
COc1ccc(CNCC2(COc3cccnc3)C[C@@H](O)[C@@H](O)C2)cc1 (stereo not given in full) | 0
COc1ccccc1N1CCC(N2CCN(CCCc3ccccc3)C(CCO)C2)CC1 (stereo not given) | 10µM
c1ccc(OCc2noc(-c3ccc(NC4CCSC4)nc3)n2)cc1 (stereo not given) | 10µM
SMILES | Pf Dd2 inh
O=C(O)Cn1ccc2cc(OCCc3cccc(-c4cccc(F)c4)c3)cnc21 | 0
Cc1cc(NC(=O)C2CCN(C(=O)c3ncn4c3COC(c3ccc(F)cc3)C4)CC2)ccc1Cl (stereo not given) | 0
CCC1(C(=O)Nc2ccc(C)c(F)c2)CCCCC(=O)N1 (stereo not given) | 0
COc1cccc(C(=O)Nc2nc3nc(-c4ccccc4)cc(=O)n3[nH]2)c1 | 0
CCOc1cc(=O)n2c(c1C(=O)Nc1ccc(F)cc1Cl)CCCC2 | 0
CNC(=O)N1CCC(Cc2ncc(C)n2CCOC)C1 (stereo not given) | 0
COCCNC(=O)N1[C@@H]2CC[C@H]1CC(NC(=O)c1ccc(F)cc1)C2 (stereo not given in full) | 0
O=C(NCC1CN(Cc2ccncc2Cl)CC12CN(c1ccccc1)C2)c1ccccc1 (stereo not given) | 0
Cc1ccc(CN2CCCC(c3nc(C(C)C)no3)CCNC(=O)CC2)o1 (stereo not given) | 0
NC(=O)c1ccccc1OCC(=O)N1CC(CNc2ccccc2)C2(C1)CN(c1ccccc1)C2 (stereo not given) | 0
OC1(CN2CCN(C(c3ccccc3)c3ccccc3)CC2)CNCCOC1 (stereo not given) | 6.31µM
COc1cccc(CC(=O)NCCC2CCN(C(=O)Nc3ccccc3C)CC2)c1 | 0
c1coc(CN2CCc3c(sc4ncnc(N5CCOCC5)c34)C2)c1 | 8.9µM
O=C(NCCc1ccccc1)c1ccc(CSc2nc3cccnc3n2Cc2ccccc2F)cc1 | 8.9µM
CN1CC(=O)N(C2CCNCC2)Cc2c(NC3CCCCCC3)ncnc21 | 0
Cc1ccc2nc(N(Cc3cccnc3)C(=O)c3ccc4c(c3)OCCO4)sc2c1 | 0
O=C1CCCCCN1C1CCN(Cc2ccc(F)cc2)CC1 | 0
COc1cc(O)ccc1-c1nc2cc(C)ccn2c1Nc1ccccc1C | 7.94µM
Cc1ccn(CC(=O)N2CCC3(CCCN(CCCc4ccccc4)C3)C2)n1 (stereo not given) | 0
Cc1ccn2c(Nc3ccc(F)cc3)c(-c3ccc(C)o3)nc2c1 | 10µM
